Sampled rows, rich in hits. Any-hit rate of the full collection: about 4.1%.
DAX1 inh-1 – NR0B1 (DAX1) inhibition | P51843 | HEK293 Gal4-DAX1 luciferase reporter, luminescence | inhibition, % at 6.75 µM | 0.99% of 340,000 active;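 active = inhibition above the mean over all tested compounds plus 3 SD, cut at about 4.2% in these data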;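 note: inhibition shows as a rise in luminescence from relieved DAX1 repression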
hgDAF-12 ag – agonists of H. glycines DAF-12 nuclear receptor. HEK293 GAL4-hgDAF12 UAS-luciferase reporter, agonist luminescence; normalized to butyrate control. activation, % at 6.8 µM. 1.8% of 370,000 active. AID 687014;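 active = activation above a cutoff set at the mean of all screened compounds plus 3 SD, cut at about 10% in these data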
ssDAF-12 act – activators of S. stercoralis DAF-12 nuclear receptor; 1% of 370,000 active; AID 652126; activation, % at 6.8 µM; HEK293 ssDAF-12/GRIP1 lit1-tk-luc reporter, luminescence; % of 3 µM dafachronic acid response;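 active = activation above the mean over all tested compounds plus 3 SD, cut at about 0.9% in these data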
DAX1 inh-2 – DAX1 (NR0B1) inhibition, primary screen; HEK293T StAR-luciferase reporter, SF-1/DAX-1 repression relief; inhibition, % at 6.8 µM; 1.1% of 370,000 active; AID 652010;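 active = inhibition above the mean over all tested compounds plus 3 SD, cut at about 3.6% in these data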;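 note: higher inhibition means more luminescence from relief of DAX-1 repression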
hcDAF12 agonist – H. contortus DAF-12 activation, primary screen; HEK293 hcDAF-12 lit1-tk-luc reporter, luminescence; 0% DMSO, 100% Δ7-dafachronic acid; activation, % at 6.8 µM; 1.4% of 370,000 active;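 active = activation above the mean of all tested compounds plus 3 SD, cut at about 5.5% in these data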
DAX1 conf – confirmation of human DAX1 (NR0B1) inhibitors; shares compounds with DAX1 inh-2; HEK293T StAR-promoter luciferase reporter, SF-1/DAX-1 repression; inhibition, % at 6.8 µM; 87% of 2,400 active; AID 652134;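 active = inhibition above the average of every tested compound plus 3 SD, cut at about 3.8% in these data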;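 note: active compounds raise luminescence by relieving repression of the StAR reporter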
SF1 mutant ctr – nonselective inhibitor or artifact in SF-1 mutant DAX1 counter-screen. shares compounds with DAX1 inh-2. HEK293 StAR-luciferase, SF-1 AF2 mutant, luminescence. inhibition, % at 6.8 µM. 78% of 2,400 active;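 active = inhibition above the mean of all tested compounds plus 3 SD, cut at about 3% in these data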
LXR ag – activates human LXR-beta, counter-screen for hcDAF-12 agonists | HEK293 Gal4-LXR tk-luc reporter, luminescence, 24 h; normalized: DMSO 0%, positive control 100% | 3,400 tested, under 10 active | shares compounds with hcDAF12 agonist | activation, % at 6.8 µM | AID 743027;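 active = mean percent activation of the reporter above a cutoff set as the average over tested compounds plus their standard deviation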
Target sequence (P55055 whole entry, looked up, the tested form may be a part): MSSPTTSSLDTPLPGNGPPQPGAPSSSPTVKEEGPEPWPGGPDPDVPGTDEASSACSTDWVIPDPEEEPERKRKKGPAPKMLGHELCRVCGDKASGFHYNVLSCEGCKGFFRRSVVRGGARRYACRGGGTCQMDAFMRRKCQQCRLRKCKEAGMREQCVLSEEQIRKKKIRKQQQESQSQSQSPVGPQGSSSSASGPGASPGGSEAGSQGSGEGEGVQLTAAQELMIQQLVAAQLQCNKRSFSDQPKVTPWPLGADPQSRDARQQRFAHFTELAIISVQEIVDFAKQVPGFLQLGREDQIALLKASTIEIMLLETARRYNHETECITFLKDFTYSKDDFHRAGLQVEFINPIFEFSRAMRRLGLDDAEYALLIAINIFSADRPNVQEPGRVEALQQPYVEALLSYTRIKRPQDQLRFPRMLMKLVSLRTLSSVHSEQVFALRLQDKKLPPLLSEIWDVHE
hcDAF12 ag – confirmation of H. contortus DAF-12 agonists; shares compounds with hcDAF12 agonist; HEK293 hcDAF-12 lit1-tk-luc reporter, luminescence; % of Δ7-dafachronic acid response; activation, % at 6.8 µM; 61% of 3,400 active; AID 743032;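 active = mean activation across triplicate tests above the threshold derived from the earlier primary screen, cut at about 5.5% in these data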
Each line names hits and unclear results; the compound was inactive in the other large screens (follow-up assays come after a bar, where shown).

Cc1ccc(NC(=O)c2ccc(OCC3CCCO3)cc2)nc1 (stereo unspecified)	hgDAF-12 ag 12, DAX1 inh-2 8.3 | DAX1 conf 6.7 | SF1 mutant ctr 3.3
O=C(NCCc1ccccc1)c1ccccc1NC(=O)C1CC=CCC1C(=O)O (stereo unspecified)	hgDAF-12 ag 11, ssDAF-12 act 1.2, DAX1 inh-2 4.7, hcDAF12 agonist 11 | DAX1 conf 7.6 | SF1 mutant ctr 7.5 | LXR ag inactive | hcDAF12 ag 7.2
O=C1c2ccccc2C(=O)N1CCOc1ccccc1Cl	DAX1 inh-2 8.0 | DAX1 conf 3.8 | SF1 mutant ctr 4.3
COC(=O)[C@]12CCCCC=C1N(Cc1ccc(OC)cc1)C(=O)[C@@H]2CC(=O)NCc1ccccc1	none (no result: DAX1 inh-1)
COc1ccc(S(=O)(=O)N2CCN(Cc3c[nH]c4ccccc34)CC2)cc1	none
Cc1cc(OCC(=O)Nc2ccccc2C)no1	none
CC(C)C[C@@H]1Cc2[nH]c(=S)[nH]c(=O)c2[C@H](C)O1	DAX1 inh-2 5.8 (no result: DAX1 inh-1) | DAX1 conf inactive | SF1 mutant ctr inactive
COc1ccc(NC(=O)c2cn(-c3ccccc3)nc2-c2cc3ccccc3o2)cc1	none
O=C1c2ccccc2C(=O)N1CCOc1ccccc1Br	DAX1 inh-2 4.8 | DAX1 conf 4.3 | SF1 mutant ctr inactive
c1ccc(COc2ccc(OCCN3CCCC3)cc2)cc1	none
CCC(C)(C)C1CCC(=NNC(=O)c2ccoc2C)CC1 (stereo unspecified)	hgDAF-12 ag 18, DAX1 inh-2 4.7 | DAX1 conf inactive | SF1 mutant ctr 3.1
O=C(NCc1ccccc1)OC1CCC12CCC(c1ccccc1)CC2 (stereo unspecified)	none (no result: DAX1 inh-1, DAX1 inh-2)
C[C@H](CO)N1C[C@H](C)[C@@H](CN(C)C(=O)Nc2ccccc2F)Oc2ncc(Br)cc2C1=O	none
O=C(c1ccc2oc(CCc3ccccc3)nc2c1)N1CCC(O)CC1	hgDAF-12 ag 11, DAX1 inh-2 8.1, hcDAF12 agonist 8.2 | DAX1 conf 13 | SF1 mutant ctr 4.9 | LXR ag inactive | hcDAF12 ag 6.9
COC(=O)[C@H](C(C)C)N(Cc1cn(CC2CCCCC2)nn1)S(=O)(=O)c1ccc(F)cc1Br	none (no result: DAX1 inh-1)
N/C(=N\OC(=O)CSc1ccccc1)c1ccccn1	DAX1 inh-2 7.0 | DAX1 conf 5.3 | SF1 mutant ctr 4.7
COC(=O)C1CN(Cc2ccc(OC)cc2)CCS(=O)(=O)N1Cc1cn(Cc2ccc(F)cc2)nn1 (stereo unspecified)	none (no result: DAX1 inh-1)
Cc1ccc(C(=O)Nc2ccc3c(c2)CCC3)cc1	DAX1 inh-2 4.6 | DAX1 conf 6.0 | SF1 mutant ctr 4.2
Cc1cccc(C(=O)Nc2cccc3cccnc23)c1	none
CCOC(=O)Nc1ccc2c(c1)N(C(=O)CCN1CCN3CCCC3C1)c1ccccc1CC2 (stereo unspecified)	none
